This is an account of results in PubChem BioAssay AID651597 (National Center for Advancing Translational Sciences (NCATS), 2012).

Values joined by “and” are separate entries in the source; they are usually repeats but may differ in a detail not shown here. Equal entries are not always repeated. Out of some 1,100 compounds screened, about 390 (35%) were called active. Inconclusive results (about 30%) are left out. Calls follow the shape of the dose curve; as a rule, active = well fitted inhibition curve with a large enough effect; inconclusive = small, poorly fitted or top-dose-only effect; inactive = flat fitted curve, though single readings scatter. Some of the results follow. Where a call stands in place of a potency, no number is given.
Potency is read from the fitted curve at half-maximal effect.

This experiment concerns the target Luciferin 4-monooxygenase (Photinus pyralis) (UniProt P08659). Kind of experiment: qHTS of Nrf2 Activators: Hit Validation in Secondary FLuc Assay. Also: nearly all actives have a fitted effect of over 65% in size. The settings on record: firefly luciferase inhibition counter-screen, luminescence; series mostly up to 57.5 µM. The text has this:
Many diseases have some form of oxidative stress injury and ties to inflammation, causing a host of problems for the patient. The antioxidant response element (ARE) plays an important role in alleviating the harmful effects of oxidative stress. The antioxidant response element (ARE) is a transcriptional regulatory element involved in the activation of genes coding for a number of antioxidant proteins and detoxifying enzymes. These enzymes work in concert to protect tissues from oxidative insults and chemical toxicities in human hepatocytes and immune cells. The protective effects of ARE activation are primarily triggered through Nrf2 (NF-E2-related factor) binding to and activating AREs. It is known that Nrf2 controls the production of over 250 antioxidant and detoxification proteins (Hu et al., 2006), thereby protecting tissues by increasing cellular antioxidant content and suppressing inflammatory signaling pathways. The transcription factor Nrf2 is a central link between oxidative chemicals, such as phenolic antioxidants and electrophilic compounds, and the activation of ARE. Nrf2 levels are constitutively low as a consequence of its interaction with Keap1, which targets its degradation (Zipper and Mulcahy, 2002). Electrophiles react with key cysteine residues in Keap1, releasing Nrf2 and allowing its translocation to the nucleus. Once within the nucleus, Nrf2 complexes with coactivators such as p300, and binds to the AREs to induce gene transcription of cytoprotective enzymes, resulting in the prevention of toxicity. Activation of Nrf2 protects tissues by increasing cellular antioxidant content and suppressing inflammatory signaling pathways. Identifying novel and potent Nrf2 activators by using the AREc32 cell line to detect ARE activation by small molecules will lead to the identification and development of probes to study protective pathways in multiple tissues. These specific probes are essential to study the ARE pathway, and eventually to determine whether this pathway does activate genes that could protect against a host of diseases, including cardiovascular diseases, obesity, diabetes, Alzheimer's, and Parkinson's disease.
This project's aim is to identify novel and potent Nrf2 activators by using the AREc32 cell line to detect ARE activation by small molecules, which will lead to the identification and development of probes to study the ARE pathway. In this counter assay, we aim to identify false positive as identified from this primary assay using an FLuc assay with an inhibiting read-out.
NIH Chemical Genomics Center [NCGC]
NIH Molecular Libraries Probe Centers Network [MLPCN]
Assay Submitter (PI): Curtis Klaassen, University of Kansas Medical Center
Assess whether an activator in the primary assay potentially causes such activation by inhibitor-induced stabilization of the firefly luciferase reporter enzyme by determining whether it inhibits firefly luciferase in the presence of Km concentrations of its substrates (ATP and D-luciferin).
(In qHTS, concentration-response curves come from the screen itself.)
Turning to `CN(C)CCNC(=O)c1cccc2ccc(-c3ccc(-c4ccccc4)cc3)nc12`, the Potency entry is “inactive”. For `[O-][n+]1onc2c3cc(-c4ccccc4)nnc3ccc21`, the Potency entry was “inactive”. Take `Clc1ccc(C=Cc2ccccn2)c(Cl)c1`: the Potency is 0.338 µM (active).

Turning to `Cc1csc(NC(=S)NC(=O)c2ccccc2)n1`, the Potency was 2.13 µM (active). Next, `Cn1c(NCc2ccc3occc3c2)nc2cc(-c3cccc(C(F)(F)F)c3)sc2c1=O`: “inactive”. Turning to `Cc1ccc2nc(N(CCN(C)C)C(=O)/C=C/c3cccs3)sc2c1`, the Potency result was “inactive”. With `COc1ccc(OC)c(/C=C2\SC(=S)N(Cc3cccnc3)C2=O)c1`, the Potency entry is “inactive”. With `CCOc1ncccc1C(=O)NNC(=O)c1ccc(NS(=O)(=O)c2cccs2)cc1`, the Potency entry is “inactive”. On to `O=C(CN1CCN(Cc2ccccc2)CC1)N/N=C\C=C/c1ccco1`, for which the Potency entry is “inactive”.

For `Cc1sc(NC(=O)c2ccco2)c(CN2CCCCC2)c1C`, the Potency result is “inactive”.

Regarding `CCCNc1ccc(-c2nc(-c3ccco3)no2)cc1[N+](=O)[O-]`, the Potency is 0.169 µM (active). Next, `O=C(COCc1cc(-c2ccc(F)cc2)on1)Nc1cc(Cl)ccc1O`: “inactive”; `C=CCSc1nccc(-c2cc(Cl)sc2Cl)n1`: “inactive”; `CCOC(=O)c1c(NC(=O)/C=C/c2ccc(C)o2)sc(C)c1C`: 13.5 µM (active). With `COc1ccc(/C=C2/CCCC(CN(C)C)C2=O)cc1` (stereo not drawn) the figure was 3.38 µM (active). With `COC(=O)c1ccc2nc(-c3cccc(Br)c3)c(CC3CCCCC3)n2c1` the entry was “inactive”.

For the molecule `CS(=O)(=O)c1nc(S(=O)(=O)c2ccc(Cl)cc2)c(N2CCOCC2)s1`, the Potency entry was “inactive”. For the molecule `O=C(Nc1ccc(Br)c(Cl)c1)c1ccco1`, the Potency is 5.36 µM (active).

Take `Cc1cc(C)c(-n2c(SCCS(=O)(=O)c3ccc(F)cc3)n[nH]c2=O)c(C)c1`: the Potency entry is “inactive”. On to `N#CC1CC(c2ccccc2)=NN1c1ccccc1[N+](=O)[O-]` (stereo not drawn), for which the Potency is 3.79 µM (active). With `COC(CN(C(=O)CCl)C(C(=O)NC1CCCCC1)c1ccccc1C)OC` (stereo not drawn) the entry was “inactive”; with `COc1ccc(O)c(-c2cc(-c3ccccc3Cl)[nH]n2)c1`, 6.01 µM (active); with `COc1ccc(OC)c(/C=C(\C#N)c2nc(-c3ccc(F)cc3)cs2)c1`, “inactive”. `O=C1C(Cl)=C(N2CCN(c3ccccc3[N+](=O)[O-])CC2)C(=O)c2ccccc21`: the Potency is 1.2 µM (active). With `Cc1cc(C)c(C#N)c(OCC(=O)c2ccc(Br)cc2)n1` the entry was “inactive”; with `N#C/C(=C(/O)c1ccco1)c1nc2ccccc2s1`, 2.39 µM (active) and 2.69 µM (active). In the case of `Cc1c(=O)n(OCc2ccccc2)c2ccccc2[n+]1[O-]`, the Potency result is “inactive”. Next, `COc1cccc(C(=O)Nc2cc(Cl)c(O)c(Cl)c2)c1`: 12 µM (active); `O=C(/C=C/c1ccco1)Nc1cccc2cccnc12`: 4.78 µM (active). Next, `COc1cc(C=C(c2nc3ccccc3s2)c2nc3ccccc3s2)ccc1O`: 12 µM (active). With `COc1ccccc1C(=O)O/N=C(\N)c1ccc(Cl)cc1`, the Potency is 3.38 µM (active). Take `COc1ccccc1NC(=O)/C=C\c1ccco1`: the Potency is 10.7 µM (active). Turning to `CC(=O)Cn1nnc2sc(-c3ccccc3)cc2c1=O`, the Potency was 6.01 µM (active) and 5.36 µM (active). With `CC(=O)Nc1ccc2nc(NC(=O)c3ccco3)sc2c1` the figure was 2.39 µM (active). With `N#C/C(=C(/O)c1ccco1)c1nc2ccccc2[nH]1` the figure was 3.79 µM (active); with `O/N=C/c1ccc2cccc(OCc3ccccc3)c2n1`, “inactive”; with `CC(=O)Nc1ccc(S(=O)(=O)c2ccnc3cc(Cl)ccc23)cc1`, “inactive”.

As for `O=C(Nc1nc(-c2ccncc2)cs1)c1ccco1`, the Potency is 12 µM (active). Next, `CCn1c(=N)n(CC(=O)c2ccco2)c2ccccc21`: “inactive”; `O=C(/C=C/c1ccccc1Cl)Nn1cnc2ccccc2c1=O`: “inactive”; `O=C(N/N=C/C=C/c1ccco1)c1cccc([N+](=O)[O-])c1`: “inactive”. With `c1cncc(-c2noc(-c3cccc4ccccc34)n2)c1` the figure was 2.39 µM (active); with `O=C(Nc1cccc(/C=C/c2ccccn2)c1)c1ccc(-n2cncn2)cc1`, 2.13 µM (active); with `Cn1c(N)c(C(=O)COC(=O)c2nc(Cl)ccc2Cl)c(=O)n(C)c1=O`, “inactive”.

Take `Oc1ccccc1C=NN=C1c2ccccc2-c2ccccc21`: the Potency is 4.26 µM (active). As for `O=c1oc(CCO)cc2ccc(C#Cc3ccsc3)cc12`, the Potency was 2.69 µM (active).

As to `O=C(/C=C/c1ccc2c(c1)OCO2)c1ccc(O)cc1O`, the Potency is 1.9 µM (active). In the case of `Cc1cc(C(=O)Nc2cc(Br)ccc2O)on1`, the Potency entry was “inactive”. With `COc1ccc(S(=O)(=O)NCCc2csc3nc(-c4ccc(Cl)cc4)nn23)cc1C` the entry was “inactive”; with `COCCNc1ccc(-c2nc(-c3ccco3)no2)cc1[N+](=O)[O-]`, 0.478 µM (active); with `c1coc(-c2ccnc3nc(-n4cccc4)nn23)c1`, “inactive”.

Take `C=CCc1cccc(C=Nc2cc(Br)ccc2O)c1O`: the Potency result was “inactive”. For `COC(=O)c1sccc1NC(=O)c1ccccc1`, the Potency result was “inactive”. Take `Cc1cc(NC(=O)CC(C)(C)C)nc2c1c(=O)oc1ccccc12`: the Potency result is “inactive”. On to `CSc1nnc(-c2ccco2)c(-c2ccco2)n1`, for which the Potency was 4.78 µM (active). Next, `Cn1cc([N+](=O)[O-])c(C(=O)Nc2ccc(-c3nc4ccccc4o3)cc2)n1`: 8.49 µM (active); `Cn1c(NCC2CCCCC2)nc2cc(-c3ccsc3)sc2c1=O`: “inactive”. Next, `O=[N+]([O-])c1ccc(/C=N/Nc2ccc3ccccc3c2)o1`: 1.69 µM (active). Next, `O=C(/C=C/c1cccs1)c1ccco1`: 9.53 µM (active); `O=[N+]([O-])c1cc(-c2nc(-c3ccccc3)no2)ccc1NCc1cccnc1`: 4.78 µM (active); `Cc1nn(C)c(C)c1/C=C(/C(=O)C(C)(C)C)n1cncn1`: “inactive”.

With `C(=N\Nc1nc2ccccc2[nH]1)/c1c[nH]c2ccccc12`, the Potency was 1.35 µM (active). For the molecule `COC(=O)c1c(NC(=O)c2ccccc2)sc(C(N)=O)c1C`, the Potency result is “inactive”. As to `O=C1C(=Cc2cccc(Cl)c2)Cc2ccccc21`, the Potency was 1.07 µM (active). With `O=C1C=C(C#Cc2ccccc2)C[C@@H](c2ccc(F)cc2)C1`, the Potency result was “inactive”.

Turning to `Cc1c(C(=O)NCc2ccco2)oc2c(Cl)cccc12`, the Potency result was “inactive”.

Regarding `Cc1ccc(Cl)c2sc(NC(=O)C3CC3)nc12`, the Potency result was “inactive”.

For the molecule `C/C(=N\NC(=O)c1c[nH]c2ccccc12)c1ccco1`, the Potency is 7.57 µM (active).
